Measured values reported in PubChem BioAssay AID799 (SRMLSC, 2007).
Out of some 140,000 compounds screened, about 840 (0.6%) were called active.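 How the source made its calls: active means viability gain under doxorubicin at or above a set limit, the compound median plus 3 SD (cut at about 4.7% in these data); inactive means the rest.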 The entries come from a sample that favours actives as a whole.

Test: protection of MRP-1-high cells against doxorubicin toxicity – H69AR cells, CellTiter-Glo, MRP-1 activator project, primary screen (AID 799);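 further: 18-22 h compound pretreatment then 72 h with doxorubicin before readout; 0% = doxorubicin-only wells and 100% = vehicle-treated cells without doxorubicin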
Settings: viability rescue, at 10 µM, hits give high values

Row | SMILES | viability increase
1 | O=S(=O)(NCCSc1ccccn1)c1ccc(Cl)cc1 | 0.85% (inactive)
2 | Cc1cc(C)c(NC(=S)N2CCCC2C(=O)O)c(C)c1 (stereo not given) | 0.6% (inactive)
3 | COc1ccc(-c2csc(NC(=O)CCCc3cccs3)n2)cc1 | 3.87% (inactive)
4 | CCCOc1ccc(Cn2ccnc2)cc1[N+](=O)[O-] | -1.18% (inactive)
5 | O=C(NCc1ccco1)C1CCCN(S(=O)(=O)c2ccccc2)C1 (stereo not given) | 0.35% (inactive)
6 | COC(=O)c1onc(-c2c(OC)cc(OC)cc2OC)c1C(=O)OC | 1.1% (inactive)
7 | Cc1ccc(C(=O)Cc2nnc(C)s2)cc1 | -2.89% (inactive)
8 | COc1ccc(C)cc1NC(=O)CSc1ccc(Cl)cc1 | -1.28% (inactive)
9 | CCCC(=O)Nc1cccc(NC(=S)NC(=O)C(C)Oc2ccc(Cl)cc2Cl)c1 (stereo not given) | -2.06% (inactive)
10 | CCOP(=O)(OCC)C(Nc1cccc(C)c1)c1ccc(F)cc1 (stereo not given) | 0.43% (inactive)
11 | O=C1CSC2=NCN(c3ccccc3)CN12 | 8.4% (active)
12 | CCC(=O)Nc1ccc(C(=O)Nc2cccc(OC)c2)cc1 | -2.62% (inactive)
13 | CC1(C)CC(=O)C2=C(C1)N=C1SCCC(=O)N1C2c1ccc(C(F)(F)F)cc1 (stereo not given) | 9.27% (active)
14 | Cc1ccc(CN2C(=O)N/C(=C/c3cc(C)n(-c4ccccn4)c3C)C2=O)cc1 | 2.22% (inactive)
15 | Cc1cccc2cc(CN(Cc3cccs3)C(=S)NCc3ccco3)c(=O)[nH]c12 | 5.98% (active)
16 | CC(C)(C)c1ccc(C(=O)CSc2ncn[nH]2)cc1 | 9.85% (active)
17 | Cc1cccnc1NC(=O)CSc1nnc(COc2ccc(C(C)C)cc2)n1C | 0.08% (inactive)
18 | Cc1ccccc1NC(=O)c1ccccc1NS(=O)(=O)c1cccc2cccnc12 | -3.17% (inactive)
19 | Clc1ccc(COn2c(-c3ccc(Cl)cc3Cl)nc3ncccc32)cc1 | -3.46% (inactive)
20 | CCN(CC(=O)NCCc1ccccc1)S(=O)(=O)c1ccc(C)cc1 | -2.77% (inactive)
21 | O=C(/C=C/c1ccccc1)Nc1nnc(SCC(=O)c2ccc3ccccc3c2)s1 | -5.32% (inactive)
22 | CC(C)(C)C1CCC(OC(=O)CCC(=O)Nc2ccccc2)CC1 (stereo not given) | 3.57% (inactive)
23 | Cc1cc(/C=C2/NC(=O)NC2=O)c(C)n1-c1cccnc1 | -1.48% (inactive)
24 | C/C(=N/NC(=S)Nc1ccccc1)c1ccc2c(c1)OCO2 | 7.99% (active)

Row | SMILES | viability increase
25 | Cc1cc(NS(=O)(=O)c2ccc(NC(=S)NC(=O)c3ccc(F)cc3Cl)cc2)no1 | -2% (inactive)
26 | COc1ccc2nc(Nc3nc4ccc(NC(C)=O)cc4s3)sc2c1 | -4.94% (inactive)
27 | COCc1c(C(=O)N/N=C/C2CC=CCC2)nnn1-c1nonc1N (stereo not given) | -1.34% (inactive)
28 | O=c1cc(CN2CCN(S(=O)(=O)/C=C/c3ccccc3)CC2)c2ccc(O)cc2o1 | -2.59% (inactive)
29 | Cc1nnnn1/C(=C\c1ccccc1)C(=O)OCC(=O)N1CC2(C)CC1CC(C)(C)C2 (stereo not given) | -4.97% (inactive)
30 | Cc1cc(NC(=O)CCC2COc3ccccc3O2)no1 (stereo not given) | 0% (inactive)
31 | COc1cccc(/C=N/Nc2ncc(C(F)(F)F)cc2Cl)c1O | -4.98% (inactive)
32 | COc1ccc(OC)c(-c2c(=O)n(OCc3ccccc3Br)c3ccccc3[n+]2[O-])c1 | -1.16% (inactive)
33 | CCCCCC(=O)Nc1ccc(S(=O)(=O)Nc2ccc(Cl)nn2)cc1 | 6.79% (active)
34 | O=S(=O)(Nc1ccc(Oc2ncccn2)c(Cl)c1)c1ccc(F)cc1 | -2.28% (inactive)
35 | C/C(=N/NS(=O)(=O)c1ccccc1)c1ccc(NC(=O)C(F)(F)F)cc1 | -0.61% (inactive)
36 | COC(=O)c1ccccc1NC(=O)CSc1ccccn1 | -0.18% (inactive)
37 | CCC(C(=O)OCC(=O)Nc1c(Cl)cc(Cl)cc1Cl)c1ccccc1 (stereo not given) | 0.97% (inactive)
38 | CC(=O)Nc1ccn(Cc2c(F)cccc2Cl)n1 | -1.03% (inactive)
39 | Cc1[nH]c2ccccc2c1/C=N\NC(=O)Cn1nnc(-c2ccccc2)n1 | 3.22% (inactive)
40 | COc1ccccc1C(=O)Nc1ccc(OCc2nnc3c4ccccc4c(C)nn23)cc1 | 0.29% (inactive)
41 | COC(=O)c1ccc(C(=O)Nc2cc(Cl)ccc2Cl)cc1NC(=O)c1ccccc1C | -3.01% (inactive)
42 | Cc1ccc(C(=O)COC(=O)CCCC(=O)NC2CCCCC2)cc1[N+](=O)[O-] | -1.8% (inactive)
43 | COc1ccc(NC(=O)CC2COc3ccccc3O2)c(OC)c1 (stereo not given) | 4.96% (active)
44 | CN(C(=O)c1c(Cl)cnn1C)C12CC3CC(CC(C3)C1)C2 | -1.48% (inactive)
45 | COc1ccc(C)cc1NC(=O)CCC(=O)Nc1nnc(C(F)(F)F)s1 | 1.24% (inactive)
46 | COc1ccc(NS(=O)(=O)c2ccc(NC(=S)NC(=O)/C=C/c3ccc(C)cc3)cc2)nn1 | -3.16% (inactive)
47 | CC(C)(C)c1ccc(C(=O)NCc2nnc(SCC(=O)N3CCCc4ccccc43)n2-c2ccccc2)cc1 | -0.43% (inactive)
48 | Cc1ccc(S(=O)(=O)Nc2ccc3ncccc3c2)cc1 | 5.23% (active)

Row | SMILES | viability increase
49 | Cc1ccccc1NC(=O)CSC1=NCCN1 | 5.48% (active)
50 | CC(C)COP(=O)(c1ccc(N(C)C)cc1)C(Nc1ccccc1)c1cccnc1 (stereo not given) | -3.48% (inactive)
51 | Cc1ccc(-n2[nH]c(C)c(/C=N/NC(=O)c3cccc([N+](=O)[O-])c3)c2=O)cc1C | -4.06% (inactive)
52 | Cc1c(Cl)cccc1NC(=S)NCc1ccc2c(c1)OCO2 | -4.04% (inactive)
53 | CCOc1ccc(/C=N/OCC(=O)NCc2cccs2)cc1 | 0% (inactive)
54 | COc1ccc(Cl)cc1NC(=O)Cn1nc(-c2ccc(C)cc2)n(C)c1=S | -3.24% (inactive)
55 | CCc1nnc(NS(=O)(=O)c2ccc(NS(=O)(=O)c3ccccc3)cc2)s1 | -0.5% (inactive)
56 | COc1cc(C(=O)Nc2cc(C(F)(F)F)ccc2N2CCOCC2)ccc1O | -4.55% (inactive)
57 | Clc1cccc(CN2COc3c(cc(Cl)c4cccnc34)C2)c1 | -5.22% (inactive)
58 | O=C(Nc1ccccc1)c1ccc2c(c1)OCO2 | -0.11% (inactive)
59 | CCc1ccc(NC2Nc3cc(C)nn3S2)cc1 (stereo not given) | 1.66% (inactive)
60 | COc1ccc(/C=C/C(=O)Nc2c(C)nn(C)c2C)cc1COc1ccc(Br)cc1 | 7.14% (active)
61 | Cc1cccc(C)c1-n1c(C)cc(/C=C2\C(=O)NN(c3ccccc3)C2=O)c1C | 7.89% (active)
62 | N#C/C(C(=O)N1CCOCC1)=C1/SC(Cc2ccc(F)cc2)C(=O)N1c1ccccc1 (stereo not given) | -0.96% (inactive)
63 | Cc1c(CCO)sc[n+]1CC(=O)OC12CC3CC(CC(C3)C1)C2 | -0.72% (inactive)
64 | Cc1cc(C)cc(C(=O)N2CCN=C2SCc2ccc([N+](=O)[O-])cc2)c1 | -4.17% (inactive)
65 | Cc1noc(C)c1C(=O)OCC(=O)/C=C1\N(C)c2ccccc2C1(C)C | -1.22% (inactive)
66 | CCc1nccn1S(=O)(=O)c1cccc([N+](=O)[O-])c1 | 1.01% (inactive)
67 | Cc1cccc2cc(CN(C(=O)c3cccs3)c3ccccc3)c(=O)[nH]c12 | -0.07% (inactive)
68 | CS(=O)(=O)N(CC(=O)N1CCN(Cc2ccc3c(c2)OCO3)CC1)c1ccc2c(c1)OCO2 | -1.42% (inactive)
69 | CN(C)S(=O)(=O)c1ccc(N2CCCC2=O)c([N+](=O)[O-])c1 | -1.68% (inactive)
70 | O=C1[C@@H]2C(Cc3ccc(O)cc3)NC3(C(=O)Nc4ccc(F)cc43)[C@@H]2C(=O)N1c1ccc(F)cc1 (stereo not given in full) | 5.18% (active)
71 | Cc1ccc(S(=O)(=O)N(Cc2ccc(Cl)cc2)c2ccccc2C(=O)NCc2cccnc2)cc1 | -2.38% (inactive)
72 | COC(=O)N/N=C/c1ccc(-c2ccc(Cl)c(Cl)c2)o1 | 9.18% (active)

Row | SMILES | viability increase
73 | COc1ccc2nc(NC(=O)[C@@H]3CCCN3C(=O)c3cccs3)sc2c1 | -1.42% (inactive)
74 | CCOC(=O)C(NC(=O)CC(C)C)(Nc1sc2c(c1C(N)=O)CCCC2)C(F)(F)F (stereo not given) | -2.1% (inactive)
75 | Cc1ccc(C(=O)NC(C)c2ccccc2)cc1Br (stereo not given) | 2.53% (inactive)
76 | CC(=O)NC1C(OCc2ccccc2)OC(COC(C)=O)C(OC(C)=O)C1OC(C)=O (stereo not given) | -1.54% (inactive)
77 | CCOc1ccc(Oc2nc(C)cc(OC)n2)nn1 | 0.08% (inactive)
78 | N=C(N)SCc1cccc2ccccc12 | 8.11% (active)
79 | Cn1ncc(Br)c1C(=O)NCc1cccs1 | -2.03% (inactive)
80 | CC1CCN(C(=O)c2ccc(CSc3ccc(Cl)cc3)cc2)CC1 | -2.43% (inactive)
81 | CCn1cc(/C=C2/SC(=S)NC2=O)c(C)n1 | -3.74% (inactive)
82 | Cc1ccc(CC2S/C(=C(/C#N)C(=O)N3CCOCC3)N(c3ccccc3)C2=O)cc1 (stereo not given) | 7.14% (active)
83 | Cc1c(Cl)cccc1NC(=O)CC1SC(=NCC2CCCO2)NC1=O (stereo not given) | 2.61% (inactive)
84 | COc1cccc(C2SCC(=O)N2c2cccc(C)c2)c1OC (stereo not given) | -1.69% (inactive)
85 | N/C(=N\OC(=O)N1c2ccccc2Sc2ccccc21)c1ccc(Br)cc1 | -2.4% (inactive)
86 | O=c1[nH]cnc2c1c(-c1ccccc1)cn2-c1ccc(F)cc1 | -1.33% (inactive)
87 | CC(C)CNC(=O)COC(=O)/C=C/c1ccco1 | 1.16% (inactive)
88 | N=c1n(CCc2ccccc2)c2ccccc2n1Cc1ccccc1F | -4.33% (inactive)
89 | CC(C)CNC(=O)C(=O)Nc1ccc(N(C)C)cc1 | 0% (inactive)
90 | CCC1(C)Cc2c(sc3nnn(CC(=O)Nc4ccc(Cl)cc4)c(=O)c23)CO1 (stereo not given) | 9.27% (active)
91 | CC(C)(C)NC(=O)COC(=O)c1cc(Br)ccc1Cl | 1.61% (inactive)
92 | CCOC(=O)c1cnc2ccc(F)cc2c1Nc1ccc2c(c1)OCCO2 | -1.56% (inactive)
93 | COc1cccc(/C=N\NC(=O)C2=NNC(=O)C2C)c1O (stereo not given) | 8.24% (active)
94 | CCC1(C)Cc2c(sc3nc(SC)nc(N)c23)CO1 (stereo not given) | -0.12% (inactive)
95 | O=C(C1CC1)N1CCN=C1SCc1ccc(Cl)cc1 | 4.76% (active)
